We go through nine compounds from PubChem BioAssay (Tox21).

Values joined by “and” are separate entries in the source; they are usually repeats but may differ in a detail not shown here. Identical values can stand only once. Active and inactive are the calls of the source. Unless noted, calls follow the shape of the dose curve; as a rule, active = well fitted curve in the direction sought with a large enough effect in the repeat runs; inconclusive = weak or mixed curves; inactive = no such curve, though single readings can be large; an effect the other way counts as inactive or inconclusive.

Assay [1] is described as follows: qHTS assay to identify small molecule antagonists of the thyroid receptor (TR) signaling pathway - cell viability counter screen (AID 743064). Also: nearly all actives have a fitted effect of over 50% in size. Also: potency is read from the fitted curve at half-maximal effect. The method, boiled down: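 Viability of T3-stimulated (1 nM final) GH3.TRE-Luc cells is measured by CellTiter-Fluor fluorescence after 23.5 h compound exposure at 37 °C plus 30 min reagent incubation.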
A short description of assay [2]: qHTS assay to identify small molecule antagonists of the thyroid receptor (TR) signaling pathway (AID 743065). Also: nearly all actives have a fitted effect of over 55% in size. Also: potency is read from the fitted curve at half-maximal effect. In a few lines:
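GH3.TRE-Luc rat pituitary cells carrying two TR response elements driving luciferase were plated for 4 h, given compound plus 1 nM T3 (final), and incubated 23.5 h at 37 C. ONE-Glo luminescence measured reporter inhibition; CellTiter-Fluor fluorescence tracked cytotoxicity.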

Assay [3] in a line: qHTS assay to identify small molecule antagonists of the estrogen receptor alpha (ER-alpha) signaling pathway - cell viability counter screen (AID 743074; calls by dose curve; also: nearly all actives have a fitted effect of over 45% in size; also: potency is read from the fitted curve at half-maximal effect).
Assay [4] in a line: qHTS assay to identify small molecule antagonists of the estrogen receptor alpha (ER-alpha) signaling pathway using the BG1 cell line - cell viability counter screen (AID 743081).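 Also: compound given together with 17beta-estradiol as the ER stimulus; nearly all actives have a fitted effect of over 45% in size.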 Also: potency is read from the fitted curve at half-maximal effect.
A further assay has as its target Aromatase (Homo sapiens) (UniProt P11511). Nature of the assay: qHTS assay to identify aromatase inhibitors (AID 743083). Also: nearly all actives have a fitted effect of over 55% in size. Also: potency is read from the fitted curve at half-maximal effect.
A short description of assay [5]: qHTS assay to identify aromatase inhibitors - cell viability counter screen (AID 743084).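 Also: cells stimulated with testosterone during compound exposure; nearly all actives have a fitted effect of over 55% in size.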 Also: potency is read from the fitted curve at half-maximal effect.
Assay [6] concerns the target Aryl hydrocarbon receptor (Homo sapiens) (UniProt P35869). Nature of the assay: qHTS assay to identify small molecule that activate the aryl hydrocarbon receptor (AhR) signaling pathway (AID 743085). Also: nearly all actives have a fitted effect of over 15% in size. Also: potency is read from the fitted curve at half-maximal effect.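 As to activation: HG2L7.5c1 human HepG2 liver cells with stably integrated DRE-driven firefly reporter.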 The method, boiled down: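 A multiplexed format paired cell viability (CellTiter-Fluor fluorescence) with AhR-dependent luciferase output (ONE-Glo luminescence) in the same wells of HepG2 DRE-luc cells after 24 h compound exposure at 37C.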

The nature of assay [7]: qHTS assay to identify small molecule that activate the aryl hydrocarbon receptor (AhR) signaling pathway - cell viability counter screen (AID 743086). Also: nearly all actives have a fitted effect of over 45% in size. Also: potency is read from the fitted curve at half-maximal effect. The method, boiled down:
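HepG2-AhR-luc (HG2L7.5c1) cells, 4000/well, were preincubated 5 h at 37C, exposed to compound in qHTS format for 24 hr at 37C, then given CellTiter-Fluor for 30 min; viability was read as fluorescence in the reporter wells.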

A short description of assay [8]: qHTS assay to identify small molecule antagonists of the peroxisome proliferator-activated receptor gamma (PPARg) signaling pathway - cell viability counter screen (AID 743194). Also: nearly all actives have a fitted effect of over 55% in size. Also: potency is read from the fitted curve at half-maximal effect. The method, boiled down:
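PPARg-UAS-bla HEK293H cells were plated, rested 5 h at 37 C, then treated with compounds plus rosiglitazone (50 nM final) for 17 h at 37 C; viability was then read by CellTiter-Glo luminescence after 30 min at room temperature.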

Assay [9] can be described thus: qHTS assay for small molecule agonists of the antioxidant response element (ARE) signaling pathway - cell viability counter screen (AID 743203; calls by dose curve; also: nearly all actives have a fitted effect of over 55% in size; also: potency is read from the fitted curve at half-maximal effect). In a few lines: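 Luminescence read-out (CellTiter-Glo, 30 min at room temperature) measured cell viability in the same wells as the ARE beta-lactamase reporter. HepG2 ARE-bla cells were treated with compounds for 16 hrs at 37C/5% CO2.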

The nature of assay [10]: qHTS assay for small molecule activators of the heat shock response signaling pathway - cell viability counter screen (AID 743209). Also: nearly all actives have a fitted effect of over 50% in size. Also: potency is read from the fitted curve at half-maximal effect. The method, boiled down:
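HSE-bla HeLa; 1500 cells/well; overnight 37 C, 5% CO2; compound 5 h 37 C; LiveBLAzer B/G substrate 2.5 h RT; CellTiter-Glo 30 min RT; luminescence.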

Assay [11] can be described thus: qHTS assay for small molecule activators of the heat shock response signaling pathway (AID 743210; active = well fitted activation curve with a large enough effect in the signal ratio in the repeat runs, with a control signal flat, not every such curve was filed as active; inconclusive = weak or mixed curves; the % refers to the signal ratio;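 also: HeLa cells with beta-lactamase reporter driven by heat shock elements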). The method, boiled down:
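Activation of heat shock element-controlled beta-lactamase expression is measured in HeLa cells by LiveBLAzer FRET fluorescence, with compound exposure lasting 5 h at 37 C and substrate loading 2.5 h at room temperature.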

Assay [12] addresses Estrogen receptor (Homo sapiens) (UniProt P03372). Nature of the assay: qHTS assay to identify small molecule agonists of the estrogen receptor alpha (ER-alpha) signaling pathway (AID 743075; calls by dose curve).
Assay [13] in a line: qHTS assay to identify small molecule antagonists of the estrogen receptor alpha (ER-alpha) signaling pathway using the BG1 cell line (AID 743080; calls by dose curve;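 also: BG1 cells stimulated with 17beta-estradiol alongside compound; nearly all actives have a fitted effect of over 25% in size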; also: potency is read from the fitted curve at half-maximal effect). The note with it: BG1Luc4E2 ERE-luciferase antagonist mode, luminescence; activity change, negative = inhibition: at 70.3 µM (top of the series). In a few lines:
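Luciferase inhibition measured with ONE-Glo after 30 min at RT in BG1Luc4E2 cells given test compounds and 17beta-estradiol for 21.5 h at 37 C; CellTiter-Fluor viability read in the same wells beforehand.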

Assay [14] has as its target Peroxisome proliferator-activated receptor gamma (Homo sapiens) (UniProt P37231). Nature of the assay: qHTS assay to identify small molecule agonists of the peroxisome proliferator-activated receptor gamma (PPARg) signaling pathway (AID 743094; active = well fitted activation curve with a large enough effect in the signal ratio in the repeat runs, not every such curve was filed as active; inconclusive = weak or mixed curves, or effect the other way; inactive = no such curve, though single readings can be large or run the other way; the % refers to the signal ratio). In a few lines: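 HEK293H PPARg-bla cells, 5 h settle at 37C/5% CO2; compound (DMSO) 17 h, 37C; B/G FRET substrate 1 h RT; fluorescence intensity read-out. qHTS format.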

Assay [15] addresses Estrogen receptor (Homo sapiens) (UniProt P03372). Nature of the assay: qHTS assay to identify small molecule antagonists of the estrogen receptor alpha (ER-alpha) signaling pathway (AID 743069; active = well fitted curve in the direction sought with a large enough effect in the signal ratio in the repeat runs, not every such curve was filed as active; inconclusive = weak or mixed curves, or effect the other way; inactive = no such curve, though single readings can be large or run the other way; the % refers to the signal ratio; also: potency is read from the fitted curve at half-maximal effect). The method, boiled down:
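Screening used a UAS-driven beta-lactamase reporter integrated into HEK293 cells expressing ER-alpha, stimulated with 17beta-estradiol alongside test compounds over 18 hr at 37C; signal came from LiveBLAzer B/G FRET fluorescence.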

Assay [16] has as its target Peroxisome proliferator-activated receptor gamma (Homo sapiens) (UniProt P37231). Nature of the assay: qHTS assay to identify small molecule antagonists of the peroxisome proliferator-activated receptor gamma (PPARg) signaling pathway (AID 743191; calls by dose curve; also: nearly all actives have a fitted effect of over 30% in size; also: potency is read from the fitted curve at half-maximal effect). The method, boiled down:
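GeneBLAzer PPARg UAS-bla HEK293H cells carrying a UAS-driven beta-lactamase reporter were plated at 3000 cells/well, preincubated 5 h at 37C, then given compound for 17 h at 37C; LiveBLAzer B/G FRET substrate was read after 1 h at room temperature.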

In assay [17] the test system is thyroid hormone receptor (rat, GH3 cells). Nature of the assay: qHTS assay to identify small molecule agonists of the thyroid receptor (TR) signaling pathway (AID 743066; calls by dose curve).
Assay [18] concerns the target Estrogen receptor (Homo sapiens) (UniProt P03372). Nature of the assay: qHTS assay to identify small molecule agonists of the estrogen receptor alpha (ER-alpha) signaling pathway using the BG1 cell line (AID 743079). Also: nearly all actives have a fitted effect of over 20% in size. Particulars: BG1Luc4E2 cells, ERE-luciferase agonist, 22 h; activation: at 70.3 µM (top of the series).
The nature of assay [19]: qHTS assay for small molecule agonists of the antioxidant response element (ARE) signaling pathway (AID 743202; active = well fitted activation curve with a large enough effect in the signal ratio in the repeat runs, not every such curve was filed as active; inconclusive = weak or mixed curves, or effect the other way; inactive = no such curve, though single readings can be large or run the other way; the % refers to the signal ratio). In a few lines:
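Steps: seed ARE-bla HepG2 cells (2,000/well); incubate 5 h at 37 C; add compounds by pin tool; incubate 16 h at 37 C; add FRET substrate; read fluorescence after 2 h at RT.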

Sequence of Estrogen receptor (Homo sapiens) (P03372 whole entry, looked up): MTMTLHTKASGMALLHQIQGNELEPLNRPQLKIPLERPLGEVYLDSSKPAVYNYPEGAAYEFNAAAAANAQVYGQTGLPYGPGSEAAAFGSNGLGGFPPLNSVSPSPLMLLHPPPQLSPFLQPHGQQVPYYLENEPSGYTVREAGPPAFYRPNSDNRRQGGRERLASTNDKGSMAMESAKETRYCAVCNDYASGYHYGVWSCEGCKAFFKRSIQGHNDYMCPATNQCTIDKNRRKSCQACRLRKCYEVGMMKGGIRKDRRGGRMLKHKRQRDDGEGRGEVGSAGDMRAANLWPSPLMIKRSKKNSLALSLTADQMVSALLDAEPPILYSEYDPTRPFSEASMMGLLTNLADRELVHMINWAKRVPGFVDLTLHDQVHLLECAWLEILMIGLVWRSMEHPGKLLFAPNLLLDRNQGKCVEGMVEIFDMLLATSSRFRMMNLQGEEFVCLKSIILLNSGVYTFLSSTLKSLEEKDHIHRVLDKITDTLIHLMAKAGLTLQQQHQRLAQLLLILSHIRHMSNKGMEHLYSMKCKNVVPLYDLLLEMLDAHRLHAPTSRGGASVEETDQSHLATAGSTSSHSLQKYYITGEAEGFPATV
Sequence of Aryl hydrocarbon receptor (Homo sapiens) (P35869 whole entry, looked up): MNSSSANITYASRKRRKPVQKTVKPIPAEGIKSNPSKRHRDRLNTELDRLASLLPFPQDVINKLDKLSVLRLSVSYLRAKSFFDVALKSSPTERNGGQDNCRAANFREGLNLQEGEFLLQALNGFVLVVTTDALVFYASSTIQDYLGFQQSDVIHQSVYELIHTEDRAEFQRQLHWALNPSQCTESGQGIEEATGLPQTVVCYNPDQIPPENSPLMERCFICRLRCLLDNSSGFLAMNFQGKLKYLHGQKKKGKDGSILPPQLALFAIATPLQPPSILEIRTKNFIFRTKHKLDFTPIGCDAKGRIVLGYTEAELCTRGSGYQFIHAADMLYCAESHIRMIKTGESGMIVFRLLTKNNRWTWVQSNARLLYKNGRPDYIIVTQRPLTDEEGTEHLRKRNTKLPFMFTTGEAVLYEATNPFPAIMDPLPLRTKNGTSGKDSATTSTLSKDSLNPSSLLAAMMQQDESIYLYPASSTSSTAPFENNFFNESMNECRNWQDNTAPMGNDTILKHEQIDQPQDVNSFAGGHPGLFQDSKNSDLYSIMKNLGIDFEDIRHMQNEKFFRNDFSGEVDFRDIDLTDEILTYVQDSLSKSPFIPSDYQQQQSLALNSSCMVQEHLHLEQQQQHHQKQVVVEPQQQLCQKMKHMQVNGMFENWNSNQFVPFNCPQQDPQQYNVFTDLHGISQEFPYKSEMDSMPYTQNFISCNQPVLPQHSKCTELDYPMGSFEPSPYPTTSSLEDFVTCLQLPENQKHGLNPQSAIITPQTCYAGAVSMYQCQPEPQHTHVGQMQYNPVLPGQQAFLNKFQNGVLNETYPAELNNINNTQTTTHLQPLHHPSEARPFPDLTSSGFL
Sequence of Aromatase (Homo sapiens) (P11511 whole entry, looked up): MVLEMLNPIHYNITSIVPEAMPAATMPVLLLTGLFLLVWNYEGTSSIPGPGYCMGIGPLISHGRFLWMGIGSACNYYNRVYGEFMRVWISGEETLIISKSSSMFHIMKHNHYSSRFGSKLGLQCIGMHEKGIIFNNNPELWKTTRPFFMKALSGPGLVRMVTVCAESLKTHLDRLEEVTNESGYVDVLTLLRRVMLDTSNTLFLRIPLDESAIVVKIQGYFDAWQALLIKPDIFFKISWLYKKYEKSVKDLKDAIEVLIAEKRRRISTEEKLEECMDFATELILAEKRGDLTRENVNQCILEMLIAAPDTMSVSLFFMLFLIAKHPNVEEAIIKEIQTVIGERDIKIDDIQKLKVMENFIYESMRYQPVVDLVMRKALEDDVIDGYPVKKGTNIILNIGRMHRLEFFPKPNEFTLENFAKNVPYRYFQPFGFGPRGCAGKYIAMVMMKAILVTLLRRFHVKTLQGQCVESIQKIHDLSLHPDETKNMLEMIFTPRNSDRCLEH
Sequence of Peroxisome proliferator-activated receptor gamma (Homo sapiens) (P37231 whole entry, looked up): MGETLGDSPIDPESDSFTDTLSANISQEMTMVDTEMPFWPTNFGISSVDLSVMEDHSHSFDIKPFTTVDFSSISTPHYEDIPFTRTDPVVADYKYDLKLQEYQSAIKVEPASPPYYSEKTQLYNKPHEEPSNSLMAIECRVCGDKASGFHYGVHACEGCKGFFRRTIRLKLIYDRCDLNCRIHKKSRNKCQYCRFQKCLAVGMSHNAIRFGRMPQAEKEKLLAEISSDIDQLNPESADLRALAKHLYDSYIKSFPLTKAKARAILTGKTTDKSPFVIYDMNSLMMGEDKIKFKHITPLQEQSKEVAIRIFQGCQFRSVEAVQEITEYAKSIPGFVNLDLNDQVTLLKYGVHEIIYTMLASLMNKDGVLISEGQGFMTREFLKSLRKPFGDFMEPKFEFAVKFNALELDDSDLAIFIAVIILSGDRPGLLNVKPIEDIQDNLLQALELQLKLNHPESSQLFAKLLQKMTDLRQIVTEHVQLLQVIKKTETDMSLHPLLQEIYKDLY

For the compound `COCC(=O)O[C@]1(CCN(C)CCCc2nc3ccccc3[nH]2)CCc2cc(F)ccc2[C@@H]1C(C)C`, the Potency in assay [1] was 1.5 µM (active); in assay [2], 1.88 µM (active); in [3], 9.52 µM (active); in assay [4], 26.6 µM (active); in the assay with Aromatase (Homo sapiens) it was 13.3 µM (active); in assay [5] it was 26.6 µM (active). Also, the Potency in assay [7] is 9.44 µM (active); in assay [8], 29.8 µM (active); in assay [9], 23.7 µM (active). Moreover, the Potency entry in [6], in assay [10] and in assay [11] was “inactive” each time.
Turning to `O=C1NCCN1CCN1CCC(c2cn(-c3ccc(F)cc3)c3ccc(Cl)cc23)CC1`, the Potency in assay [1] is 6.68 µM (active); in [2], 5.96 µM (active); in [3], 15.1 µM (active) and 9.52 µM (active); in assay [13] it was 29.8 µM (active); in assay [5], 29.8 µM (active); in assay [7], 23.7 µM (active). Also, the figures for the Potency in [8] and in [9] were 29.8 µM (active) and 26.6 µM (active), respectively. Also, the Potency entry in assay [12], in [4], in assay [6], in [14] and in [10] was “inactive” in each case.
Turning to `CNC(=O)c1cc(Oc2ccc(NC(=O)Nc3ccc(Cl)c(C(F)(F)F)c3)cc2)ccn1`, the Potency was 9.44 µM (active) in assay [1]; 5.96 µM (active) in assay [2]; 6.01 µM [inconclusive] (active) in [15]; 21.3 µM (active) in assay [3]; 11.9 µM (active) with Aromatase (Homo sapiens); 23.7 µM (active) in assay [5]. In addition, the Potency in assay [7] is 18.8 µM (active); in assay [16] it was 10.6 µM (active); in assay [8] it was 18.8 µM (active). In addition, the Potency entry in assay [12], in [6] and in assay [10] was “inactive” each time.
On to `CCN(CC)CCOC(=O)C1(C2CCCCC2)CCCCC1`, for which the Potency is 26.6 µM (active) in assay [1] and 29.8 µM (active) with Aromatase (Homo sapiens). Moreover, the Potency result in assay [17], in [15], in assay [3], in assay [12], in assay [18] and in assay [13] was “inactive” each time. The Potency result in [4], in assay [6], in assay [7], in assay [14], in assay [16] and in [8] was “inactive” in each case. Besides, the Potency result in assay [19], in [9], in [10] and in assay [11] was “inactive” in each case.
Take `O=C(Nc1ccc(Cl)cc1)Nc1ccc(Cl)c(C(F)(F)F)c1`: the Potency in [1] is 6.68 µM (active); in assay [2], 5.31 µM (active); in assay [3], 9.52 µM (active); in assay [13], 21.1 µM (active); with Aromatase (Homo sapiens) it was 10.6 µM (active); in [8] it was 8.41 µM (active). For the same compound, the values for the Potency in assay [9] and in assay [10] were 16.8 µM (active) and 9.44 µM (active), respectively. Further, the Potency entry in assay [12], in assay [4], in assay [6] and in assay [14] was “inactive” each time.
On to `CCN=c1cc2oc3cc(NCC)c(C)cc3c(-c3ccccc3C(=O)OCC)c-2cc1C`, for which the Potency in [1] is 1.08 µM (active) and 1.22 µM (active); in assay [15], 48.8 nM [inconclusive] (active) and 155 nM [inconclusive] (active); in assay [3], 24.5 µM (active) and 21.9 µM (active); in assay [13], 172 nM (active) and 217 nM (active); in [4], 3.84 µM (active) and 5.45 µM (active); in the assay with Aromatase (Homo sapiens), 193 nM (active) and 137 nM (active). For the same compound, the Potency in assay [5] was 1.21 µM (active) and 1.93 µM (active); in [7], 6.83 µM (active) and 7.7 µM (active); in assay [8], 10.9 µM (active) and 6.92 µM (active); in assay [9] it was 60.9 µM (active) and 30.6 µM (active); in assay [10], 30.8 µM (active) and 19.5 µM (active). The Potency entry in assay [17], in assay [12] and in assay [6] was “inactive” throughout.
As to `COC(=O)C1=C(C)NC(C)=C(C(=O)OCCCN2CCC(c3ccccc3)(c3ccccc3)CC2)C1c1cccc([N+](=O)[O-])c1` (stereo not drawn), the Potency in assay [1] is 11.9 µM (active); in [2], 7.5 µM (active); in [7] it was 29.8 µM (active); in [8] it was 33.5 µM (active). Moreover, the Potency result in assay [10] was “inactive”.
With `Cc1nc(Nc2ncc(C(=O)Nc3c(C)cccc3Cl)s2)cc(N2CCN(CCO)CC2)n1`, the Potency was 18.8 µM (active) in [1]; 18.8 µM (active) in assay [2]; 1.33 µM (active) with Aromatase (Homo sapiens); 1.19 µM (active) in assay [6]; 9.44 µM (active) in assay [7]. For the same compound, the Potency result in assay [3], in [12], in [5], in assay [8], in assay [10] and in assay [11] was “inactive” each time.
For the compound `Oc1ccc(-c2ccc(O)cc2)cc1`, the Potency entry (in assay [1]; in [2]; in assay [17]; in [4]; in the assay with Aromatase (Homo sapiens); in assay [5]) was “inactive” throughout. For the same compound, the Potency result in [6], in assay [7], in assay [8], in assay [10] and in assay [11] was “inactive” in each case.
